IL1B secr inh – blocks inflammasome-driven IL-1 beta release; THP-1 LPS/ATP IL-1B secretion, AlphaLISA, 16 h; active compounds read low; activity change, % at 57.5 µM; 360,000 compounds, 4.7% hits; AID 743279; in the data active means activity change below about -50%; inconclusive means mostly about -30% to -49%
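THP-1 cells pretreated 1 hr with compounds (up to 57.5 uM final), then stimulated with LPS (250 ng/mL final) plus ATP (1.25 mM final); secreted IL-1B measured by AlphaLISA after 16 hr, decreased signal indicating inhibition.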
RORgamma inh – blocks mouse ROR gamma transcriptional activity; P51450; Drosophila S2 Gal4-RORgamma UAS-luciferase reporter, 20 h; Potency, µM (top dose mostly 53.6 µM), usual class: inhibitors; 310,000 compounds, 5.4% hits; AID 2551; further: nearly all actives have a fitted effect of over 60% in size
Target sequence (P51450 whole entry, looked up, the tested form may be a part): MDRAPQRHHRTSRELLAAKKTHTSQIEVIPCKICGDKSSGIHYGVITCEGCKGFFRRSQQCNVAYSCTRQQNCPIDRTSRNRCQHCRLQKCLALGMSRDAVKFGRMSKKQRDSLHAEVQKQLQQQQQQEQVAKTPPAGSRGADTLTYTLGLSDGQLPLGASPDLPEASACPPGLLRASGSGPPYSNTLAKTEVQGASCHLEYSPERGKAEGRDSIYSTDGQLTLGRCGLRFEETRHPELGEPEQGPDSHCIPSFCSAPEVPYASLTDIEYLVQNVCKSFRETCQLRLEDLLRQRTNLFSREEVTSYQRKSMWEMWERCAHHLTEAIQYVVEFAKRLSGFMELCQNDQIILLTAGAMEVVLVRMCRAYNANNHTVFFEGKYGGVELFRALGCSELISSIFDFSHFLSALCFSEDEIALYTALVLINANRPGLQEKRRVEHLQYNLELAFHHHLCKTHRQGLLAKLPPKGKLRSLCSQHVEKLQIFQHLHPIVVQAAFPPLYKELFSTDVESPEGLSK
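Luciferase reporter read in Schneider cells carrying Gal4-RORγ (mouse) and UAS-Photinus luciferase; cells given compound 1 h before 700 uM copper sulfate induction, then incubated 20 h at ambient temperature.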
Gal4-VP16 FLuc – inhibits Gal4-VP16 luciferase reporter, ROR gamma counter-screen; 310,000 compounds, 3.5% hits; Potency, µM (series often up to 53.6 µM), hits mostly inhibitors; Drosophila S2 Gal4-VP16 UAS-luciferase, luminescence, 20 h; AID 2546;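 further: Gal4-VP16 expression switched on by copper sulfate through the metallothionein promoter; nearly all actives have a fitted effect of over 50% in size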
DT40 TDP1 no CPT – qHTS for Inhibitors of human tyrosyl-DNA phosphodiesterase 1 (TDP1): qHTS in cells in absence of CPT. DT40 Tdp1-/- hTDP1 cells, no CPT, ATP luminescence, 48 h. AID 686978, 2013. Potency, µM (series often up to 46.2 µM), actives largely listed as inhibitors. 420,000 compounds, 15% hits; further: nearly all actives have a fitted effect of over 55% in size
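No-CPT arm: Tdp1-/-;hTDP1 DT40 cells (400/well) plus compounds, incubated ≥48 hr at 37 °C. Readout CellTiter-Glo luminescence.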
DT40 TDP1 CPT – growth inhibition of DT40 Tdp1-/-;hTDP1 cells with camptothecin (screen for TDP1 inhibitors) | 420,000 compounds, 12% hits | Potency, µM (series often up to 46.2 µM), actives largely listed as inhibitors | chicken DT40 Tdp1-/-;hTDP1 cells + 20 nM CPT, ATP luminescence, 48 h; further: nearly all actives have a fitted effect of over 55% in size
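Chicken DT40 Tdp1-/- cells complemented with human TDP1, 400 cells/well, exposed to compounds plus 20 nM camptothecin for at least 48 h at 37 C; viability read as ATP content by CellTiter-Glo luminescence.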
LDHA inh – inhibitors of human lactate dehydrogenase A; P00338; purified LDHA, NADH/diaphorase-resazurin fluorescence; active compounds read low; activity change, % (values are at about 110 or 230 µM); 480,000 compounds, 0.15% hits; AID 1347041; in the data active means activity change below about -30%; inconclusive means mostly about -25% to -30%
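LDH5 2 nM; NADH 0.06 mM, pyruvate 0.2 mM; 200 mM Tris pH 7.4, EDTA, Tween-20; 5 min RT. Detection: diaphorase 0.133 mg/mL + resazurin 37 µM, fluorescence ex540/em590 at 0 and 20 min; normalized to enzyme-free and DMSO wells.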
Large screens that a line does not name were inactive. Only some compounds are listed: those with a hit (about 18% of all), similar ones and a draw of the others. Unless noted, the call rests on the fitted dose curve; in most records, active means well fitted curve in the direction sought with a large enough effect; inconclusive means small, poorly fitted or top-dose-only effect, or another doubt; inactive means no such curve, though single readings can be large; an effect the other way counts as inactive or inconclusive.

Cc1cc(C(=O)Nc2ccc(Cl)cc2)c(C)n1Cc1cccs1	RORgamma inh inconclusive, DT40 TDP1 no CPT 8.2µM, DT40 TDP1 CPT inconclusive (no result: IL1B secr inh)
COc1ccccc1-c1cnc(N)nc1-c1ccc(OCc2ccc(F)cc2)cc1O	none (no result: IL1B secr inh, RORgamma inh, Gal4-VP16 FLuc, DT40 TDP1 no CPT, DT40 TDP1 CPT)
COc1ccc(CC(=O)N(Cc2ccccc2)c2ccccc2)cc1S(=O)(=O)N1CCOCC1	DT40 TDP1 no CPT 15µM, DT40 TDP1 CPT 16µM
CCC(=O)N1N=C(c2ccc(NS(=O)(=O)CC)cc2)CC1c1ccc(C)cc1 (stereo not given)	DT40 TDP1 no CPT inconclusive, DT40 TDP1 CPT inconclusive
O=[N+]([O-])c1c(NCCCO)cc(Sc2ccc(Cl)cc2)c2nonc12	IL1B secr inh -106, RORgamma inh 5µM, Gal4-VP16 FLuc 5µM, DT40 TDP1 no CPT 1.5µM, DT40 TDP1 CPT 1.3µM
COc1ccc([C@H]2CC(=O)C=C(c3ccccc3-c3ccccc3)C2)cc1	DT40 TDP1 no CPT 23.1µM, DT40 TDP1 CPT 23.1µM (no result: RORgamma inh, Gal4-VP16 FLuc)
CC(C)c1cc(-c2nc(-c3ccc(Cl)cc3)no2)n[nH]1	DT40 TDP1 no CPT 21µM, DT40 TDP1 CPT 21µM (no result: IL1B secr inh, RORgamma inh, Gal4-VP16 FLuc)
Cc1cc(=O)[nH]c(SCC(=O)Nc2ccc(S(=O)(=O)N3CCCCC3)cc2)n1	none
Cc1nc2cc(F)ccc2cc1C(=O)NCC1COc2ccccc2O1 (stereo not given)	none (no result: IL1B secr inh, RORgamma inh, Gal4-VP16 FLuc, DT40 TDP1 no CPT, DT40 TDP1 CPT)
COc1ccc(-c2csc(C(C)(O)c3ccc(OC)cc3)n2)cc1 (stereo not given)	DT40 TDP1 no CPT inconclusive, DT40 TDP1 CPT 14.6µM (no result: RORgamma inh, Gal4-VP16 FLuc)
CC(C)C[C@H](NC(=O)OC(C)(C)C)c1nnc(SCc2ccccc2)o1	DT40 TDP1 no CPT 23µM, DT40 TDP1 CPT inconclusive
COc1cc(/C=N/NC(=O)c2ccccc2)ccc1O	none
CCC(C)c1ccc(NC(=O)C2CCCCC2)cc1 (stereo not given)	none (no result: IL1B secr inh, RORgamma inh, Gal4-VP16 FLuc, DT40 TDP1 no CPT, DT40 TDP1 CPT)
C#CCOCCOCCOCCNc1nc(N2CCOCC2)nc(N2CCN(C(=O)CCCCCCCCCCNC(=O)[C@H](CO)n3cc(CCCSC)nn3)CC2)n1	DT40 TDP1 no CPT inconclusive, DT40 TDP1 CPT 23µM (no result: RORgamma inh, Gal4-VP16 FLuc)
O=C(CSc1nnc(Cn2nnc3ccccc32)o1)N(Cc1ccc(F)cc1)c1ccccc1	IL1B secr inh -82, RORgamma inh inconclusive, Gal4-VP16 FLuc inconclusive, DT40 TDP1 no CPT 7.1µM, DT40 TDP1 CPT 7.3µM
Cc1ccc(-c2nc(C3CCN(S(=O)(=O)c4ccc(C(C)(C)C)cc4)CC3)no2)cc1	DT40 TDP1 no CPT inconclusive, DT40 TDP1 CPT inconclusive
C=CCn1c(=O)c2ccccc2n2c(Sc3nnnn3-c3ccccc3)nnc12	DT40 TDP1 no CPT inconclusive, DT40 TDP1 CPT inconclusive
CCCCc1ccc(NS(=O)(=O)c2cc3c4c(c2)CC(=O)N4CCC3)cc1	DT40 TDP1 no CPT 11.6µM, DT40 TDP1 CPT 14.6µM (no result: IL1B secr inh, RORgamma inh, Gal4-VP16 FLuc)
CCC(C)Nc1nc(N)c([N+](=O)[O-])c(Nc2ccccc2OC)n1 (stereo not given)	IL1B secr inh -88, DT40 TDP1 no CPT inconclusive, DT40 TDP1 CPT inconclusive
CC(=O)Nc1ccc(NC(=O)CCNS(=O)(=O)c2ccc3c(c2)CCN3C(=O)C2CC2)cc1	none (no result: IL1B secr inh, RORgamma inh, Gal4-VP16 FLuc, DT40 TDP1 no CPT, DT40 TDP1 CPT)
O=C(OCC(=O)N1N=C(c2ccc(Cl)cc2)CC1c1ccco1)c1cncc(Br)c1 (stereo not given)	IL1B secr inh inconclusive, DT40 TDP1 no CPT 23.1µM, DT40 TDP1 CPT inconclusive (no result: RORgamma inh, Gal4-VP16 FLuc)
CCN(C(=O)CSc1nc2ccccc2c(=O)n1-c1cccc(C)c1)C1CCS(=O)(=O)C1 (stereo not given)	DT40 TDP1 no CPT inconclusive, DT40 TDP1 CPT 16µM
CCOc1ccc(OCCCCOc2cccc(Br)c2)cc1	none (no result: IL1B secr inh, RORgamma inh, Gal4-VP16 FLuc, DT40 TDP1 no CPT, DT40 TDP1 CPT)
O=S(=O)(c1cccs1)N1CCCC(c2nc(-c3ccccc3)no2)C1 (stereo not given)	none (no result: IL1B secr inh, RORgamma inh, Gal4-VP16 FLuc, DT40 TDP1 no CPT, DT40 TDP1 CPT)

Bioassay records: PubChem BioAssay, National Center for Advancing Translational Sciences (NCATS)
